# Test results from PubChem BioAssay (Tox21).
# Records with an inconclusive call do not appear. Activity calls are given as the source filed them. Calls come from the whole dose curve; as a rule, active = well fitted activation curve with a large enough effect in the repeat runs; inconclusive = weak or mixed curves, or effect the other way; inactive = no such curve, though single readings can be large or run the other way.
# Assay: qHTS assay to identify small molecule agonists of the estrogen related receptor signaling pathway with the pleiotropic PPARgamma coactivator (PGC) from Tox21 10K library (AID 1224842); note: nearly all actives have a fitted effect of over 15% in size
# Details: PGC/ERR reporter cell line, luciferase ONE-Glo, 18 h; series mostly up to 92.4 µM; activation: at the top concentration
# Text: National Center for Advancing Translational Sciences [NCATS] NIH Chemical Genomics Center [NCGC] U.S. Environmental Protection Agency [EPA] National Institutes of Environmental Health Sciences [NIEHS] National Toxicology Program [NTP] Assay overview: Estrogen related receptors (ERRs), the first orphan nuclear receptors discovered, play an important role in the control of cellular energy metabolism. ERRs are required for high-energy production in response to the environmental challenges. The pleiotropic PPARgamma coactivator (PGC) is a major partner of ERR and a key regulator in energy homeostasis. Together they have been implicated in the etiology of metabolic disorders such as Type 2 diabetes and metabolic syndrome. ERR-alpha was also identified as an adverse marker for breast cancer progression; ERR-alpha-positive tumors have a poor prognosis. To screen and to identify environmental compounds that perturb the PGC/ERR signaling pathways could provide valuable information for potential therapeutic or preventive measures in the treatment of metabolic disease. For identifying PGC/ERR agonists, PGC/ERR cell line (provided by NTP) has been used to screen Tox21 10K library.
# Assay Protocol Summary: The PGC/ERR cells were dispensed at 2,000 cells/5 ul/well in 1536-well white plates using a Multidrop dispenser. After the assay plates were incubated at a 37 C/5% CO2 incubator for 6 hours, 23 nL of compounds dissolved in DMSO, positive and negative controls or DMSO only was transferred to the assay plate by a pin tool. The plates were incubated at 37 C for 18 hours. 4 ul/well of One-Glo reagent was added into the assay plates using a Flying Reagent Dispenser. After 30-minute incubation at room temperature, the luminescence intensity in the plates was measured using a ViewLux plate reader.
# % is set by controls: 0 for no effect and ±100 for the full control effect; potency is the fitted concentration of half-maximal effect.
SMILES,activation,Potency
C#CC(O)CCC (stereo not given),-0.612% (inactive),
O=C1OC(OC(=O)c2cccnc2Nc2cccc(C(F)(F)F)c2)c2ccccc21 (stereo not given),-2.24% [at 42.5 µM] (inactive),
Cc1ccc(O)cn1,3.36% (inactive),
CCC(C)(C)c1cc(O)c(C(C)(C)CC)cc1O,-23.8% (inactive),
CC[N+](CC)(CC)Cc1ccccc1,0.0093% (inactive),
CCc1c(Br)c(Br)c(Br)c(Br)c1Br,0.363% (inactive),
CC(=O)OC1CCCCC1,-3.98% (inactive),
C=C[C@](C)(O)CC[C@@H]1[C@@]2(C)CCCC(C)(C)[C@@H]2CC[C@@]1(C)O,-17.6% (inactive),
C=C/C=C/C=C/CCCCC,0.0738% [at 19 µM] (inactive),
CCCC(=O)OCC(COC(=O)CCC)OC(=O)CCC,5.14% (inactive),
CCN(CC)CCOc1ccc(C(O)(Cc2ccc(Cl)cc2)c2ccc(C)cc2)cc1 (stereo not given),5.93% [at 42.5 µM] (inactive),
NCCCCCCNCCCCCCN,-7.46% (inactive),
Cc1cnccn1,-0.0199% (inactive),
CCc1c(C(=O)O)c(=O)cnn1-c1ccc(Cl)cc1,0.46% (inactive),
C=CC(=O)OCCOCC(CC)(COCCOC(=O)C=C)COCCOC(=O)C=C,-36.9% (inactive),
C[C@H]1O[C@@H](O[C@H]2[C@@H](O)C[C@H](O[C@H]3[C@@H](O)C[C@H](O[C@H]4CC[C@@]5(C)[C@H](CC[C@@H]6[C@@H]5C[C@@H](O)[C@]5(C)[C@@H](C7=CC(=O)OC7)CC[C@]65O)C4)O[C@@H]3C)O[C@@H]2C)C[C@H](O)[C@@H]1O,,inactive
COc1nccnc1CC(C)C,1.84% (inactive),
Cc1nc(Nc2ncc(C(=O)Nc3c(C)cccc3Cl)s2)cc(N2CCN(CCO)CC2)n1,,0.0944 µM (active)
CC(C)N=C(N)/N=C(\N)Nc1ccc(Cl)cc1,-4.98% [at 42.5 µM] (inactive),
CC(C)c1ccccc1N,-1.75% (inactive),

SMILES,activation,Potency
Cc1c(C)n(Cc2ccccc2)c2ccc(C(=O)OCCN(C)C)cc12,,29.8 µM (active)
C(=C/c1ccccc1)/c1ccccc1,2.32% (inactive),
O=C1C=CC(=O)N1c1ccccc1,-39.8% (inactive),
O=C1OC(=O)c2cccc3cccc1c23,-4.16% (inactive),
CCOC(OCC)C(=O)c1ccccc1,-0.267% (inactive),
Oc1c(Br)cc(Br)c2cccnc12,,29.8 µM (active)
[O]=[Zr],1.28% (inactive),
CCC(C)C(=O)OC (stereo not given),-2.41% (inactive),
CO[Si](CCC1CCC2OC2C1)(OC)OC (stereo not given),0.387% (inactive),
CC1=CP(=O)(c2ccccc2)CC1 (stereo not given),1.44% (inactive),
O=C1NCN(c2ccccc2)C12CCN(CCCC(c1ccc(F)cc1)c1ccc(F)cc1)CC2,-15.6% [at 42.5 µM] (inactive),
O=C(NO)c1ccccc1,-14.7% (inactive),
CC(C)c1ccc(O)c(C(C)C)c1,1.27% (inactive),
O=C(c1ccccc1)c1cc(Cl)ccc1O,0.319% (inactive),
Brc1ccccc1-c1ccccc1,-2.48% (inactive),
CN1CCN(C2Cc3ccccc3Sc3ccc(Cl)cc32)CC1 (stereo not given),4.72% [at 42.5 µM] (inactive),
CCOCOCC,0.414% (inactive),
C=CC/C=C/C/C=C/C/C=C/C,-1.32% (inactive),
COc1cc(C=C2CCC/C(=C\c3ccc(O)c(OC)c3)C2=O)ccc1O,-32.6% [at 42.5 µM] (inactive),
COC(=O)C1=C(C)NC(C)=C(C(=O)OCCCN2CCC(c3ccccc3)(c3ccccc3)CC2)C1c1cccc([N+](=O)[O-])c1 (stereo not given),-31.9% [at 42.5 µM] (inactive),
